High-throughput results from PubChem BioAssay.
A selection: hits, their analogues and other compounds. The true share with any hit is near 13%.
HCMV inh: human cytomegalovirus inhibition | actives 4.5% (n = 410,000) | activity change, negative = inhibition, % at 57.5 µM | HFF cells, HCMV-luciferase reporter, 72 h; stronger effect = lower value; in the data active means activity change below about -60%; inconclusive means no clear call, values can overlap the other calls; inactive means above about -39%
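Screen run at 2 compound doses on HFFs infected with reporter HCMV, MOI 1 PFU/cell. Luciferase activity from cell lysates at 72 h post infection gave inhibition relative to buffer-only and Salinomycin wells.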
HCV inhibitor: inhibitors of hepatitis C virus infection; Huh7.5.1 HCVcc-Cre infection, luciferase reporter, 44 h; actives 3.4% (n = 340,000); Potency, µM (highest dose often 41.8 µM), hits mostly inhibitors; AID 651820
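Reporter virus HCVcc-Cre (~0.5 moi) infects cells exposed to compound; seeding density 1,000 cells/well with 4 h settling beforehand. Luminescence, 15 sec read, taken 44 h post-infection following a 15 min RT substrate incubation.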
Pf growth 48h: inhibits P. falciparum growth in the first generation, 48 h | P. falciparum luciferase growth in erythrocytes, 48 h | Potency, µM (highest dose often 28.7 µM), most hits filed as inhibitors | actives 5.9% (n = 310,000) | AID 504832
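First compound was added to culture medium, then infected red cells at 0.1% parasitemia and 2% hematocrit (final). After incubation at 37 C under 5% CO2, luciferase detection reagent was dispensed and light output recorded.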
Pf growth 96h: P. falciparum growth inhibition at 96 hours; actives 6.9% (n = 320,000); Potency, µM (highest dose often 28.7 µM), usual class: inhibitors; P. falciparum luciferase reporter growth, 96 h
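Two parasite generations (96 h, 37 C, 5% CO2) of compound exposure in infected erythrocytes (0.05% parasitemia, 2% hematocrit). Luciferase-reporter P. falciparum; decreased luminescence indicates inhibited growth, aimed at apicoplast-acting delayed death.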
A number is an active result; i = inactive; ? = inconclusive; nt = not tested or not shown; [ ] = another dose, or the depositor's remark. Unless noted, the call rests on the fitted dose curve; in most records, active means well fitted inhibition curve with a large enough effect; inconclusive means small, poorly fitted or top-dose-only effect, or another doubt; inactive means no such curve, though single readings can be large or run the other way.

SMILES	HCMV inh	HCV inhibitor	Pf growth 48h	Pf growth 96h
O=C(CSc1nc2ccccc2c(=O)n1-c1ccc(Cl)cc1)N/N=C/C=C/c1ccccc1[N+](=O)[O-]	?	?	?	9.28µM
COc1ccc(C(=O)NCc2ccc3c(c2)CCN3C(C)=O)cc1OC	i	nt	nt	nt
CC1Cc2ccccc2N1C(=O)COC(=O)CSc1ccc(F)cc1 (stereo unspecified)	i	i	i	i
Oc1ccccc1CN1CCC(C(O)(c2ccccc2)c2ccccc2)CC1	?	i	7.4µM	i
CN(Cc1ccccc1)CC(O)COc1ccc(CNCc2cccnc2)cc1 (stereo unspecified)	i	?	9.3µM	8.3µM
Cc1cc(NC(=O)CSc2ccc3nnc(-c4cccc(F)c4)n3n2)no1	i	i	1.9µM	?
O=[N+]([O-])c1cccc(/C=C/c2nc3ccc([N+](=O)[O-])cc3[nH]2)c1	i	?	2.94µM	2.33µM
COc1cc(OC)cc(C(=O)Nc2nc(-c3nnn(-c4ccc(F)c(Cl)c4)c3C)ns2)c1	-94.3	nt	nt	nt
CCN(CC)C(=O)c1ncn2c1C(=O)N[C@@H](C)C2	i	nt	nt	nt
Cc1cc(C(=O)CSc2nncs2)c(C)n1-c1ccc2c(c1)OCO2	-69	?	?	nt
CCCCCCCn1c(NC(=O)CC)nc2ccccc21	-83.9	i	1.85µM	0.928µM
O=C1c2cccc3c(N4CCCCC4)ccc(c23)C(=O)N1c1ccc(O)cc1	-62	i	i	i
COc1cc(/C=C/c2ccc3c(Br)cc(Br)c(O)c3n2)ccc1O	-99.7	8.91µM	9.28µM	3.7µM
Cc1ccc(Cl)c2c1NC(=O)C2(O)CC(=O)c1ccccc1O (stereo unspecified)	i	i	i	9.3µM
CN(C)c1ccc(-c2[nH][nH]c(=O)c2NC(=O)c2ccc3ccccc3n2)cc1	-63	nt	nt	nt
Fc1ccc(OCCCCN2CCOCC2)cc1	i	i	i	?
Cc1ccc(C(=O)c2cn(CC(=O)NC3CCCCC3)c3nc(C)ccc3c2=O)cc1	i	nt	nt	nt
O=C(NC1CCCCC1)NC12CC3CC(CC(C3)C1)C2	i	i	i	i
COC(=O)c1nc(-c2ccc(C)cc2)[nH]c1C(C)(C)C	i	nt	nt	nt
COc1ccc(NC(=O)CSc2nnc(-c3ccccc3)n2Cc2ccco2)cc1OC	i	?	i	i
COc1cccc(NC(=O)C2CCCN(c3nnc(-n4c(C)ccc4C)s3)C2)c1 (stereo unspecified)	i	nt	nt	nt
COC(=O)C[C@@H]1C=C[C@@H](NS(=O)(=O)c2ccc(OC)cc2)[C@@H](CO)O1	i	nt	nt	nt
CC(=O)C1=C(O)CC(c2ccccc2)CC1=NCCc1c(C)[nH]c2ccccc12 (stereo unspecified)	i	?	7.4µM	i
Cc1cc(C)c2c(n1)nn1c(C)c(CCC(=O)Nc3ccc(C)c(Cl)c3)c(C)nc21	i	nt	nt	nt
COc1cccc(CNC(=O)c2ccc(-n3c(C)cc4c3CCC(C)C4)cc2)c1 (stereo unspecified)	-83	nt	nt	nt
SMILES	HCMV inh	HCV inhibitor	Pf growth 48h	Pf growth 96h
CCOc1ccccc1N(CC)C(=O)c1cc2c(=O)n(CC)c3ccccc3c2s1	-70	nt	nt	nt
CCC(=O)NC(c1ccc(Cl)cc1Cl)c1ccc2cccnc2c1O (stereo unspecified)	-103	2.5µM	2.9µM	i
COc1ccc(NS(=O)(=O)c2ccc(-c3coc(C)n3)cc2)cc1OC	-92	?	i	?
CCOC(=O)C(CC)Sc1ncnc2sc3c(c12)CCCC3 (stereo unspecified)	i	nt	nt	nt
COc1cccc(=O)c2c(C)oc(C)c12	i	i	nt	i
COc1ccccc1C(=O)Nc1cc2c(cc1N1CCCCC1)n(C)c(=O)n2C	i	nt	nt	nt
CC1=CC(=O)C(C(C)C)=C/C1=C(\c1cc(C(C)C)c(OP(=O)(O)O)cc1C)c1ccccc1C(=O)O	-98	?	i	?
COc1ccccc1CNC(=O)C1CCN(S(=O)(=O)c2cccc([N+](=O)[O-])c2)CC1	i	?	i	i
O=C(NCCN1C(=O)S/C(=C\c2ccc(OC(F)F)cc2)C1=O)C1=COCCO1	nt	11µM	i	i
CCOC(=O)c1cc(S(=O)(=O)NCc2ccc(OC)cc2)[nH]n1	i	nt	nt	nt
COC(=O)c1sccc1S(=O)(=O)N1CCN(c2cccc(C)c2C)CC1	i	nt	nt	nt
CC(C)c1ccc(S(=O)(=O)N2CCN(C(=O)CCc3nc4ccccc4c(=O)[nH]3)CC2)cc1	i	nt	nt	nt
O=C(CCN1C(=O)/C(=C/c2ccccc2)SC1=S)NNC(=O)c1ccncc1	?	i	i	i
N#Cc1c(C(F)(F)F)cc(-c2cccs2)nc1SCC(=O)Nc1ccc(Cl)cc1	-91.6	nt	nt	nt
CCOC(=O)c1c(C)[nH]c(C)c1S(=O)(=O)N1CCN(c2ccccc2OC)CC1	i	nt	nt	nt
CCn1c(SC)nnc1C1CCN(S(=O)(=O)c2ccc(OC)cc2)CC1	i	i	i	i
COc1cc(NC(=O)Cn2c(C)cc(C)c(C#N)c2=O)cc(OC)c1	i	nt	nt	nt
COc1ccccc1Oc1ccc(S(=O)(=O)NCc2ccccn2)cc1	?	?	i	10µM
O=C(C1CCN(c2nnc(N3CCCC3=O)s2)CC1)N1CCN(Cc2ccc3c(c2)OCO3)CC1	i	i	?	?
CC(C)OCCCN1CC(=O)N2C(c3cccc([N+](=O)[O-])c3)c3[nH]c4ccccc4c3C[C@H]2C1=O (stereo partly specified)	i	i	8.28µM	?
Cc1ccc(-c2nnn(CC(=O)N(Cc3ccco3)C(C(=O)NC(C)(C)C)c3cccs3)n2)o1 (stereo unspecified)	i	?	15µM	i
Cc1ccc(NC(=O)c2sc3nc4c(c(-c5ccco5)c3c2N)CCC4)cc1	i	?	?	2.3µM
CC1=NC(=O)C(N=Nc2ccccc2)N1c1ccccc1 (stereo unspecified)	i	i	i	i
COc1ccc(C2NN=C(c3ccc(C)cc3)S2)cc1OC (stereo unspecified)	i	?	i	1.9µM
CCc1c(C)nc(SCC(=O)N2CCCCC2CC)[nH]c1=O (stereo unspecified)	i	i	2.1µM	i
SMILES	HCMV inh	HCV inhibitor	Pf growth 48h	Pf growth 96h
Cc1ccc(S(=O)(=O)N2CCN(c3ncnc4sccc34)CC2)cc1	-84.7	6.31µM	?	?
Cc1ccc(NC(=O)Nc2cccs2)cc1	i	i	i	7.4µM
CN1/C(=C\C(=S)NC(=O)c2ccccc2Cl)C(C)(C)c2ccccc21	-84	?	?	?
CC(=O)N1CCc2cc(Br)cc(S(=O)(=O)N3CCN(c4cccc(C(F)(F)F)c4)CC3)c21	i	nt	nt	nt
Cc1onc(-c2ccccc2)c1C(=O)OCC(=O)N(C)c1c(N)n(Cc2ccccc2)c(=O)[nH]c1=O	i	i	?	12µM
O=C(O)CCCCCN1C(=O)/C(=C\c2ccncc2)SC1=S	-99	i	?	i
Cc1ccc(CN2CCN(C(=O)/C=C/[C@H]3O[C@@H](n4cc(C)c(=O)[nH]c4=O)C[C@@H]3O)CC2)cc1	i	nt	nt	nt
COc1cccc(/C=C/C(=C2/C(=O)N(c3ccccc3)N=C2C)c2ccccc2)c1OC	i	i	i	?
Cc1cc(C)cc(OCc2ccc(C(=O)Nc3ccccc3F)o2)c1	i	nt	nt	nt
CN1CCN(C(=O)c2ccc(Cn3cc(Cl)cn3)o2)CC1	i	i	i	?
NC(=O)CCCCC(=O)OCCCc1cccs1	i	i	i	4.65µM
CC(=O)Nc1ccc(NC(=O)C2CCN(S(=O)(=O)c3cccc4nonc34)CC2)cc1	i	i	i	i
